Screening data (PubChem)
Compounds with a hit are over-represented: about 8% of the library has one in this group of screens.
KB-3-1 cytotox: KB-3-1 parental cell cytotoxicity; KB-3-1 viability, CellTiter-Glo ATP luminescence, 72 h; Potency, µM (series often up to 46.1 µM), most hits filed as cytotoxic; 400,000 tested, 1.4% active; also: nearly all actives have a fitted effect of over 60% in size
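Cytotoxicity measured as CellTiter-Glo luminescence after 72 h at 37 C. Compound titrations were pinned onto drug-naive KB-3-1 parental adenocarcinoma cells grown in DMEM with 10% FBS, and normalized data fitted to concentration-response curves.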
KB-V1 MDR tox: KB-V1 MDR subline cytotoxicity. KB-V1 MDR cells viability, CellTiter-Glo, 72 h. Potency, µM (series often up to 46.1 µM), hits mostly cytotoxic. 400,000 tested, 3.4% active; also: nearly all actives have a fitted effect of over 60% in size
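Compound-treated KB-V1 multidrug-resistant cells, 72 h, 37 degrees C; viability by CellTiter-Glo. Fitted qHTS curves give the values.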
HT1080NT lethal: kills 2HG-producing HT-1080-NT fibrosarcoma cells | HT-1080-NT fibrosarcoma viability, CellTiter-Glo ATP luminescence, 48 h | Potency, µM (titrated, usually from 46.1 µM), most hits filed as cytotoxic | 360,000 tested, 1.6% active | AID 686970;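 also: NT is the 2HG producing partner of a matched IDH1 knockdown line; nearly all actives have a fitted effect of over 55% in size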
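HT-1080-NT fibrosarcoma cells (2HG-overproducing), 750 cells/well in RPMI with 5% FBS, dosed after 2 h and incubated 48 h at 37C. CellTiter-Glo luminescence normalized to DMSO and no-cell wells; concentration-response curves fitted and classed.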
MCF10A rerep: induces DNA re-replication in MCF 10a normal breast cells; AID 624296; MCF 10A DNA re-replication, Hoechst nuclear intensity, 48 h; 350,000 tested, 2.9% active; Potency, µM (doses to about 46.1 µM), most hits filed as activators; also: nearly all actives have a fitted effect of over 50% in size
HT1080 IDH1KD tx: toxicity to HT-1080 IDH1 knockdown cells (counter line); 360,000 tested, 2% active; HT-1080 IDH1 knockdown viability, ATP luminescence, 48 h; Potency, µM (highest dose often 46.1 µM), usual class: cytotoxic
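Viability of IDH1-knockdown HT-1080 fibrosarcoma cells was assessed by CellTiter-Glo after 48 h at 37 °C with titrated compound; concentration-effect curves were classified by fit quality and response size.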
SW480 rerep: inducers of DNA re-replication in SW480 colon cancer cells; SW480 DNA re-replication, Hoechst DNA content imaging, 48 h; Potency, µM (titrated, usually from 46.1 µM), usual class: activators; 340,000 tested, 1.8% active; AID 624297; also: nearly all actives have a fitted effect of over 55% in size
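Quantitative HTS format with DMSO vehicle controls; 48 hr drug incubation at 37 C, then 40 min Hoechst staining and scanning imager measurement at 405 nm excitation.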
Each line names hits and unclear results; the compound was inactive in the other large screens. Calls follow the shape of the dose curve; as a rule, active = well fitted curve in the direction sought with a large enough effect; inconclusive = small, poorly fitted or top-dose-only effect, or another doubt; inactive = no such curve, though single readings can be large; an effect the other way counts as inactive or inconclusive.

CC(Oc1cccc(Cl)c1)C(=O)Nc1ccc(N2CCOCC2)cc1N1CCOCC1 (stereo unspecified)	KB-V1 MDR tox 16µM, MCF10A rerep inconclusive
CO/N=C(/CS(=O)(=O)Cc1ccccc1Cl)c1ccc(Cl)cc1Cl	HT1080 IDH1KD tx inconclusive
CCCCn1nnc(NC(=S)NC(=O)c2cccs2)n1	SW480 rerep 18µM
CCN1CCCC1CNC(=O)C(=O)Nc1cccc(OC)c1 (stereo unspecified)	none
O=C(CCCN1C(=O)/C(=C/c2ccc(F)cc2)SC1=S)NCCCn1ccnc1	KB-V1 MDR tox inconclusive, MCF10A rerep 21µM
CC(c1ccccc1)n1cc(C(=O)NCC2COc3ccccc3O2)nn1 (stereo unspecified)	SW480 rerep inconclusive
CCn1c2ccccc2c2cc(NC(=O)c3ccc(Br)o3)ccc21	MCF10A rerep inconclusive
O=C(CN1CCN(CCC(=O)Nc2ccccc2F)CC1)Nc1ccc(Cl)cc1	KB-V1 MDR tox 4.61µM
CN1CCN(C(=O)/C=C/c2ccc([N+](=O)[O-])cc2)CC1	MCF10A rerep inconclusive
Cc1cc(C)nc(Nc2nc3ccccc3o2)n1	KB-V1 MDR tox inconclusive
NC(=S)NN=Cc1nccc2ccccc12	KB-3-1 cytotox inconclusive, HT1080NT lethal 4.1µM, MCF10A rerep inconclusive, HT1080 IDH1KD tx inconclusive, SW480 rerep 2.9µM
CCc1ccccc1NC(=O)NNC(=O)CCc1ccccc1	KB-V1 MDR tox inconclusive
Cc1ccccc1OCC(=O)Nc1c2c(nn1C(C)(C)C)CS(=O)(=O)C2	SW480 rerep 18µM
COc1ccc2nc(SCC(=O)NCC(F)(F)F)[nH]c2c1	none
COc1ccc(C2C(C#N)=C(N)N(c3sc4c(c3C#N)CCCC4)C3=C2C(=O)CC(C)(C)C3)cc1 (stereo unspecified)	KB-V1 MDR tox 5.8µM
Cc1ccc(/C=N/NC(=O)c2cc(C3CC3)nc3ccccc23)o1	KB-3-1 cytotox inconclusive, KB-V1 MDR tox inconclusive, HT1080NT lethal inconclusive, MCF10A rerep 5.8µM, HT1080 IDH1KD tx 5.8µM, SW480 rerep 21µM
CCOC(=O)COC(=O)c1ccc(Oc2cc(C)nc(SC)n2)cc1	none
COc1cccc(NC(=O)C2CCC(CNS(=O)(=O)c3cccs3)CC2)c1 (stereo unspecified)	KB-3-1 cytotox inconclusive, HT1080NT lethal inconclusive, MCF10A rerep inconclusive, SW480 rerep 21µM
CCn1c(=O)c2cc(C(=O)NCCCN(C)Cc3ccccc3)sc2c2ccccc21	KB-3-1 cytotox inconclusive (no result: HT1080NT lethal, MCF10A rerep, HT1080 IDH1KD tx, SW480 rerep)
Cn1c(CN2CCOCC2)nnc1SCC(=O)Nc1ccc2c(c1)OCCO2	none
CC(=O)OCCCNc1cc(Sc2ccc(Cl)cc2)c2nonc2c1[N+](=O)[O-]	MCF10A rerep 4.6µM (no result: SW480 rerep)
O=C(c1ccccc1)c1ccc(N2CCOCC2)c(F)c1	KB-V1 MDR tox 21µM
Oc1cc(-c2cccnc2)cc2cccnc12	KB-3-1 cytotox inconclusive, KB-V1 MDR tox inconclusive, MCF10A rerep 10.3µM, SW480 rerep inconclusive (no result: HT1080NT lethal, HT1080 IDH1KD tx)
Cn1c(C(=O)OCC(=O)NCc2ccco2)cc2sccc21	HT1080 IDH1KD tx inconclusive, SW480 rerep inconclusive
Cc1ccc(S(=O)(=O)/N=C(\N)Nc2nc(C)c3ccccc3n2)cc1	KB-V1 MDR tox 9.2µM, MCF10A rerep inconclusive
Cc1nc2ncnn2c(N2CCN(c3cccc(C(F)(F)F)c3)CC2)c1C	KB-3-1 cytotox 21µM, KB-V1 MDR tox 2.6µM, HT1080NT lethal inconclusive, HT1080 IDH1KD tx inconclusive
Cc1ccc(-c2cc(-c3ccco3)c3c(N)c(C(=O)NN)oc3n2)cc1	KB-3-1 cytotox inconclusive, MCF10A rerep 7.3µM, HT1080 IDH1KD tx inconclusive, SW480 rerep 21µM
